Bioassay records (PubChem)
PLC-beta3 inh – PLC-beta3 (human) inhibition, primary screen. Q01970. Purified PLC-beta3, fluorogenic substrate, fluorescence. inhibition, % at 12.2 µM. 0.18% of 370,000 active
PLCg1 inh – PLC-gamma1 (human) inhibition, primary screen. 0.84% of 370,000 active. AID 720700. purified PLC-gamma1, fluorogenic substrate, fluorescence. inhibition, % at 12.2 µM; in the data active = inhibition above about 9.5%
M18AAP inhibitor – blocks P. falciparum M18 aspartyl aminopeptidase; recombinant PfM18AAP, H-Glu-NHMec fluorogenic cleavage; inhibition, % at 7.35 µM; 1.2% of 290,000 active; AID 1822;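 active = inhibition above the campaign mean inhibition over all tested compounds plus 3 SD, cut at about 28% in these data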
NPR2 activator – GC-B (human) receptor activation. P20594. HEK293-GC-B cells, CNP EC30, cGMP TR-FRET; 0% at EC30 CNP, 100% saturating CNP. activation, % at 10 µM. 0.11% of 370,000 active;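 active = activation at 10 µM reaching about 35% in either raw or pattern-adjusted values, limit read from the data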
Target sequence (P20594 whole entry, looked up): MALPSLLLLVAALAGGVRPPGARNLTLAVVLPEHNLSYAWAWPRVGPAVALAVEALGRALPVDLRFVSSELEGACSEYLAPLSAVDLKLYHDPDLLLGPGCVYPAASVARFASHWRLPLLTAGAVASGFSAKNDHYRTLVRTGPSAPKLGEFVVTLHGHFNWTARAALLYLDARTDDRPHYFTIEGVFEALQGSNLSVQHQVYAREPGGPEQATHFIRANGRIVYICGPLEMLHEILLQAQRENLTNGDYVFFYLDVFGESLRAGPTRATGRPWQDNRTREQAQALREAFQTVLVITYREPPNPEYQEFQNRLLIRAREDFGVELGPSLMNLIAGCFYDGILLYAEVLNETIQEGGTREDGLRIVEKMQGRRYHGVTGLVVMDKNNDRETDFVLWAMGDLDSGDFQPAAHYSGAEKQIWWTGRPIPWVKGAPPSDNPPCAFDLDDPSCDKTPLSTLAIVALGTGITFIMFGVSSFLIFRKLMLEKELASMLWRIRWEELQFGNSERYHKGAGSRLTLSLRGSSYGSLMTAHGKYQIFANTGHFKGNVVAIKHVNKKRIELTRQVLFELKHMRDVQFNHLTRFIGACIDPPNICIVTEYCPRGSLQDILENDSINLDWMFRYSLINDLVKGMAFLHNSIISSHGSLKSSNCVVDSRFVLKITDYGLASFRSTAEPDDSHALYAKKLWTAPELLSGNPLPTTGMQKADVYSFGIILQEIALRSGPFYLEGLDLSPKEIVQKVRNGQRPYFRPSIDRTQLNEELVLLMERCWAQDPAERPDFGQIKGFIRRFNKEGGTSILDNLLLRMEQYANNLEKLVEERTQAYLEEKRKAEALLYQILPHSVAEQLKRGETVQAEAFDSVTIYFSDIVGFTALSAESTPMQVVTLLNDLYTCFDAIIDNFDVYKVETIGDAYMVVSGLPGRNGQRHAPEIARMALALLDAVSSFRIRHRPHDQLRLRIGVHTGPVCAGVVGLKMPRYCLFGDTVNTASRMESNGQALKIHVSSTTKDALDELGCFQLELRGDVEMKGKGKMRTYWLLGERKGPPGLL
Rce1 inhib – blocks yeast Ras-converting enzyme. yeast membranes, quenched prenylated peptide cleavage fluorescence. calls only. 0.27% of 290,000 active. AID 2563;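 active = fall in fluorescence gain of 50% or more versus controls, with final raw signal at or below 3038400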
NPR1 activator – GC-A (human) enzyme activation; P16066; HEK293 GC-A cells, cGMP TR-FRET, EC30 ANP; 0% at EC30 ANP, 100% saturating ANP; activation, % at 10 µM; 0.14% of 370,000 active; AID 1671463; in the data active = activation above about 40%
PLCgamma1 ctr – counter-screen for PLC-beta3 inhibitors: inhibitors of human PLC-gamma1. shares compounds with PLCg1 inh. purified PLC-gamma1, fluorogenic substrate, fluorescence. inhibition, % at 12.3 µM. 3.1% of 3,300 active; in the data active = inhibition above about 9.5%
PLCb3 confirm – human PLC-beta3 inhibition, confirmation | inhibition, % at 12.3 µM | shares compounds with PLCg1 inh | 1% of 3,300 active | purified PLC-beta3, fluorogenic substrate fluorescence
Hits are given with their value. Sampled rows, rich in hits. Any-hit rate of the full collection: about 2.2%. Rule as the data show it, unless noted: active = inhibition above about 11%; inactive = the rest.

For C=CCOC(=O)C(CO)NC(=O)CCCC(=O)O (stereo not drawn) the results were PLC-beta3 inh inactive, PLCg1 inh inactive, NPR2 activator inactive and NPR1 activator inactive.
Screening CC1(Cc2ccc(F)cc2)C(=O)Nc2ccc(S(=O)(=O)NC3CCCCC3)cc21 (stereo not drawn) returned PLC-beta3 inh 11, PLCg1 inh inactive, NPR2 activator inactive, NPR1 activator inactive, PLCgamma1 ctr inactive and PLCb3 confirm inactive.
For Nc1nncn1C(=O)c1c(Cl)cccc1Cl the results were PLC-beta3 inh inactive, PLCg1 inh inactive, M18AAP inhibitor inactive, NPR2 activator inactive, Rce1 inhib inactive and NPR1 activator inactive.
`NC(=O)C1=CN([C@@H]2O[C@H](COP(=O)(O)OP(=O)(O)OC[C@H]3O[C@@H](n4cnc5c(N)ncnc54)[C@H](O)[C@@H]3O)[C@@H](O)[C@H]2O)C=CC1` gave PLC-beta3 inh inactive, PLCg1 inh 29, NPR2 activator inactive, NPR1 activator inactive, PLCgamma1 ctr 32 and PLCb3 confirm inactive.
For O=C1CCCC[C@@H](O)[C@H](O)C[C@H](c2ccccc2)O1 the results were PLC-beta3 inh inactive, PLCg1 inh inactive, NPR2 activator inactive and NPR1 activator inactive.
For O=C(Nc1nnc(Cc2ccccc2)s1)c1ccco1 the results were PLC-beta3 inh inactive, PLCg1 inh inactive, M18AAP inhibitor inactive, NPR2 activator inactive, Rce1 inhib inactive and NPR1 activator inactive.
For O=C(CSc1nnnn1-c1ccccc1)Nc1ccc(Cl)cc1 the results were PLC-beta3 inh inactive, PLCg1 inh 14, M18AAP inhibitor inactive, NPR2 activator inactive, Rce1 inhib inactive, NPR1 activator inactive, PLCgamma1 ctr inactive and PLCb3 confirm inactive.
For C=CCn1c(-c2cccc(Cl)c2)n[nH]c1=S the results were PLC-beta3 inh inactive, PLCg1 inh inactive, M18AAP inhibitor inactive, NPR2 activator inactive, Rce1 inhib inactive and NPR1 activator inactive.
Screening O=C1N2CCSC2=NC1(NS(=O)(=O)c1ccccc1)C(F)(F)F (stereo not drawn) returned PLC-beta3 inh inactive, PLCg1 inh 10, M18AAP inhibitor inactive, NPR2 activator inactive, Rce1 inhib inactive, NPR1 activator inactive, PLCgamma1 ctr inactive and PLCb3 confirm inactive.
For Cc1cc(NC(=O)c2ccccc2)ncc1NC(=O)c1cccs1 the results were PLC-beta3 inh 16, PLCg1 inh inactive, M18AAP inhibitor inactive, NPR2 activator inactive, Rce1 inhib inactive, NPR1 activator inactive, PLCgamma1 ctr inactive and PLCb3 confirm inactive.
Screening COc1ccc(/C(O)=C2/C(=O)C(=O)N(CC3CCCO3)C2c2cccc(O)c2)cc1 (stereo not drawn) returned PLC-beta3 inh inactive, PLCg1 inh 9.6, M18AAP inhibitor inactive, NPR2 activator inactive, Rce1 inhib inactive, NPR1 activator inactive, PLCgamma1 ctr inactive and PLCb3 confirm inactive.
`Cc1cc(C)nc(SCC(=O)c2ccc(F)cc2)n1` gave PLC-beta3 inh inactive, PLCg1 inh inactive, M18AAP inhibitor inactive, NPR2 activator inactive and NPR1 activator inactive.
Screening O=C(C[C@@H]1C/C=C\C[C@H](Cc2ccc(F)cc2)C(=O)OC[C@H]2CCCN2C1=O)NCCO returned PLC-beta3 inh inactive, PLCg1 inh 10, NPR2 activator inactive, NPR1 activator inactive, PLCgamma1 ctr inactive and PLCb3 confirm inactive.
COc1ccc(/C=C2\SC(=O)N(CC(=O)Nc3ccc(O)cc3)C2=O)cc1OC was read as PLC-beta3 inh inactive, PLCg1 inh inactive, M18AAP inhibitor inactive, NPR2 activator inactive, Rce1 inhib inactive and NPR1 activator inactive.
For Cc1c(C(=O)NN)[nH]c2ccc([N+](=O)[O-])cc12 the results were PLC-beta3 inh 59, PLCg1 inh inactive, M18AAP inhibitor inactive, NPR2 activator inactive, Rce1 inhib inactive, NPR1 activator inactive, PLCgamma1 ctr inactive and PLCb3 confirm inactive.
